About 190 (3.5%) of roughly 5,400 compounds showed an effect of 50% or more. Many of the other results were omitted from the sample, so strong results are more common in it than they were.

The test system of the assay is Vero-E6. In words: primary screen, phospholipidosis by LipidTOX staining; higher = more effect of the substance. The conditions noted are these: 10 µM. The essentials: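 Single-concentration screen at 10 μM, with DMSO 0.1 v/v % and amiodarone 10 μM as controls. Read-out is LipidTOX Red phospholipid staining, which tolerates aldehyde fixation, in Vero-E6 cells.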
With `CO/N=C(\C(=O)N[C@@H]1C(=O)N2C(C(=O)[O-])=C(COC(N)=O)CS[C@H]12)c1ccco1`, the result_ITMP was -1.04%. In the case of `CN1CCCC(n2nc(Cc3ccc(Cl)cc3)c3ccccc3c2=O)CC1` (centres unmarked), the result_ITMP was determined as 57.2%. Next, `C[C@H](Oc1cc(-c2cnn(C3CCNCC3)c2)cnc1N)c1c(Cl)ccc(F)c1Cl`: 70.2%; `CCCCN1CCC(CCC(=O)c2cc(Cl)c(N)cc2OC)CC1`: 5.01%.

With `C=C[C@@]1(C)CC(=O)[C@]2(O)[C@@]3(C)[C@@H](O)CCC(C)(C)[C@@H]3C(OC(=O)CCN(C)C)C(OC(C)=O)[C@@]2(C)O1` (some centres unmarked), the result_ITMP is on record as 4.63%. Next, `CN1CCCC(CN2c3ccccc3Sc3ccccc32)C1` (centres unmarked): 42.2%; `CN1C[C@@H]2CN(c3ccc(-c4ccccc4)nn3)C[C@@H]2C1`: -1.43%.

With `CCCCc1oc2ccc(NS(C)(=O)=O)cc2c1C(=O)c1ccc(OCCCN(CCCC)CCCC)cc1`, the result_ITMP is given as 74.9%. Next, `CSc1ccc2c(c1)N(CCC1CCCCN1C)c1ccccc1S2` (centres unmarked): 68.1%.

On to `COc1cc(NC(=O)c2ccc(-c3ccc(Cl)cc3)o2)cc(OC)c1`, for which the result_ITMP was 2.29%.

`CC(=O)c1ccc2c(c1)C(=O)C1(CC1)O2`: the result_ITMP is listed as 0.63%. As for `Cn1cc(/C=C2/C(=O)Nc3cccnc32)c2ccccc21`, the result_ITMP is reported as 2.75%.

For the compound `OC[C@H]1O[C@@](CO)(O[C@H]2O[C@H](CO)[C@@H](O)[C@H](O)[C@H]2O)[C@@H](O)[C@@H]1O`, the result_ITMP was -5.71%. Next, `CCC(=O)O[C@@H]1CC(=O)O[C@H](C)C/C=C/C=C/[C@H](OC(C)=O)[C@H](C)C[C@H](CC=O)[C@H](O[C@@H]2O[C@H](C)[C@@H](O[C@H]3C[C@@](C)(OC(C)=O)[C@@H](OC(=O)CC)[C@H](C)O3)[C@H](N(C)C)[C@H]2O)[C@H]1OC`: 7.16%; `COc1ccc(C(=O)NCc2ccc(OCCN(C)C)cc2)cc1OC`: 6.48%. Next, `Cc1ccc(C(=O)N(CCCN)[C@@H](c2oc3cc(Cl)ccc3c(=O)c2Cc2ccccc2)C(C)C)cc1`: 92.7%; `C=CC(=O)Nc1cccc(Oc2nc(Nc3ccc(N4CCN(C)CC4)cc3OC)ncc2Cl)c1`: -1.32%. Next, `C[C@@H](O)[C@H]1C(=O)N2C(C(=O)[O-])=C([C@H]3CCCO3)S[C@H]12`: -1.64%. `COc1ccc(NC(=O)c2ccc(-c3ccc(-c4noc(C)n4)cc3C)cc2)cc1OCCN(C)C`: the result_ITMP worked out at 81.5%. Next, `O=C(O)c1cc(O)c2ccccc2n1`: 3.47%; `O=C([O-])[C@H](CC(=O)N1C[C@H]2CCCC[C@H]2C1)Cc1ccccc1`: -4.71%; `C=C1/C(=C\C=C2/CCC[C@]3(C)[C@@H]([C@H](C)CCCC(C)(C)O)CC[C@@H]23)C[C@@H](O)C[C@@H]1O`: -1.95%. For `COc1cc2c(Nc3ccc(NC(=O)c4ccccc4)cc3)ncnc2cc1OCCCN1CCOCC1`, the result_ITMP is -3.61%.

For the compound `COc1ccc(Cl)c(Nc2ncnc3cc(OCC4CCN(C)CC4)c(OC)cc23)c1`, the result_ITMP amounted to 9.6%.

Regarding `CC[C@@H](C)C[C@@H](C)CCCCCCCCC(=O)N[C@H]1C[C@@H](O)[C@@H](NCCN)NC(=O)[C@@H]2[C@@H](O)CCN2C(=O)[C@H]([C@H](O)CCN)NC(=O)[C@H]([C@H](O)[C@@H](O)c2ccc(O)cc2)NC(=O)[C@@H]2C[C@@H](O)CN2C(=O)[C@H]([C@@H](C)O)NC1=O`, the result_ITMP is recorded as -8.5%. Next, `CCn1c(=O)/c(=C2\Sc3ccccc3N2C)s/c1=C/c1cccc[n+]1CC`: -7.97%. Consider `Cn1ncnc1COc1nn2c(-c3cc(F)ccc3F)nnc2cc1C(C)(C)C`, for which the result_ITMP is on record as -6.83%. Next, `CN(C)C/C=C/C(=O)Nc1cc2c(Nc3ccc(F)c(Cl)c3)ncnc2cc1O[C@H]1CCOC1`: 108%; `CCN(CCO)CCCOc1ccc2c(Nc3cc(CC(=O)Nc4cccc(F)c4)n[nH]3)ncnc2c1`: -2.36%; `C[C@@H]1CC[C@@]2(OC1)O[C@H]1C[C@H]3[C@@H]4CC=C5C[C@@H](O[C@@H]6O[C@H](CO)[C@@H](O[C@@H]7O[C@@H](C)[C@H](O)[C@@H](O)[C@H]7O)[C@H](O)[C@H]6O[C@@H]6O[C@@H](C)[C@H](O)[C@@H](O)[C@H]6O)CC[C@]5(C)[C@H]4CC[C@]3(C)[C@H]1[C@@H]2C`: 18.9%. On to `COc1cc(/C=C/C(=O)[O-])ccc1O`, for which the result_ITMP is on record as -1.05%. Next, `CSCC[C@H](NC(=O)[C@H](CC(C)C)NC(=O)CNC(=O)[C@H](Cc1ccccc1)NC(=O)[C@H](Cc1ccccc1)NC(=O)[C@H](CCC(N)=O)NC(=O)[C@H](CCC(N)=O)NC(=O)[C@@H]1CCCN1C(=O)[C@H](CCCCN)NC(=O)[C@@H]1CCCN1C(=O)[C@@H](N)CCCNC(=N)N)C(N)=O`: -6.88%; `O=C([O-])[C@H](O)[C@@H](O)[C@H](O)[C@H](O)CO`: -4.67%; `CCCC[N+]1(C)[C@@H]2C[C@@H](OC(=O)[C@H](CO)c3ccccc3)C[C@H]1[C@@H]1O[C@@H]12` (some centres unmarked): -5.86%. Next, `CC[C@@H]1C(=O)N(C)c2cnc(Nc3ccc(C(=O)NC4CCN(C)CC4)cc3OC)nc2N1C1CCCC1`: 66.8%. Next, `O=S(=O)([O-])CCSSCCS(=O)(=O)[O-]`: -11.7%; `C1=C/COCc2cc(ccc2OCCN2CCCC2)Nc2nccc(n2)-c2cccc(c2)COC/1`: 78.8%; `CC(=O)OCC1=C(C(=O)[O-])N2C(=O)[C@@H](NC(=O)CSc3ccncc3)[C@H]2SC1`: -1.36%. For the compound `C[C@@H](Oc1cc(-n2cnc3ccc(CN4CCN(C)CC4)cc32)sc1C(N)=O)c1ccccc1C(F)(F)F`, the result_ITMP amounted to 75.1%. Next, `O=C(O)COc1nn(Cc2ccccc2)c2ccccc12`: 0%; `CC(C)CCC[C@@H](C)[C@H]1CC[C@H]2[C@@H]3CCC4=CC(=NO)CC[C@]4(C)[C@H]3CC[C@]12C`: -0.61%. Regarding `CC(=O)N[C@H]1[C@H]([C@H](O)[C@H](O)CO)OC(C(=O)O)=C[C@@H]1NC(=N)N`, the result_ITMP is listed as -15.8%. Next, `OCCNC1CCCc2c1[nH]c1ccc(-c3ccccc3)cc21` (centres unmarked): 89.4%.

Regarding `O=C(O)CCCCN(CCc1ccccc1OCc1ccc(CCc2ccccc2)cc1)Cc1ccc(C(=O)O)cc1`, the result_ITMP is 0.2%. Turning to `CCN(CC)CCOc1ccccc1C(=O)CCc1ccccc1`, the result_ITMP is 30.6%. As for `CC(C)NC[C@@H](O)COc1cccc2ccccc12` [R4A_0000150_002 / SPE_K13994703], the result_ITMP is 20.2%. Next, `C=C1/C(=C\C=C2/CCC[C@]3(C)[C@@H]([C@H](C)CCCC(O)(C(F)(F)F)C(F)(F)F)CC[C@@H]23)C[C@@H](O)C[C@@H]1O`: 0.82%; `Cc1[nH]c2ccc(Cl)cc2c1C1=CCNCC1`: 96.8%. Next, `O=C(/C=C/c1c(C(=O)[O-])[nH]c2cc(Cl)cc(Cl)c12)Nc1ccccc1`: 0.43%; `C[C@@]1(O)[C@H](O)[C@@H](CO)O[C@H]1n1cnc2c(O)nc(N)nc21`: 7.18%; `N#CCc1ccccc1C#Cc1ccc(CCC(=O)O)c(F)c1`: -8.03%. Next, `CCS(=O)c1nc(-c2cccc(OCc3ccccc3)c2)cc(C(F)(F)F)n1` (centres unmarked): -1.04%.

For `O=C(CCn1cnc2c(O)ncnc21)Nc1ccc(C(=O)O)cc1`, the result_ITMP was -5.54%. Next, `Cc1cc(-c2cc(O)ccc2Cl)cc2nnc(Nc3ccc(OCCN4CCCC4)cc3)nc12`: -2.38%; `CCOc1ccc(S(=O)(=O)[O-])c2cccnc12`: -2.55%; `CCOc1cc2ncc(C#N)c(Nc3ccc(F)c(Cl)c3)c2cc1NC(=O)/C=C/CN(C)C`: 73.9%.

Turning to `CCC1=C[C@@H]2C[N@](C1)Cc1c([nH]c3ccccc13)[C@@](C(=O)OC)(c1cc3c(cc1OC)N(C)[C@H]1[C@@](O)(C(=O)OC)[C@H](OC(C)=O)[C@]4(CC)C=CCN5CC[C@]31[C@@H]54)C2`, the result_ITMP is on record as 7.31%.

`COc1ccc2c(c1)N(C[C@H](C)CN(C)C)c1ccccc1S2`: the result_ITMP amounted to 53%. Next, `CCCCCCCCCCC(=O)O[C@H]1CC[C@H]2[C@@H]3CCC4=CC(=O)CC[C@]4(C)[C@H]3CC[C@]12C`: 0.88%.

For the compound `CC(C)c1ccc2c(c1)CC[C@H]1[C@](C)(CN)CCC[C@]21C`, the result_ITMP stood at 80.5%. Next, `CCCCN(CCCC)CCC(O)c1cc2c(Cl)cc(Cl)cc2c2cc(C(F)(F)F)ccc12` (centres unmarked): 68.8%. Next, `C=CC(=O)N1CCC(Oc2cc3c(Nc4ccc(Cl)c(Cl)c4F)ncnc3cc2OC)CC1`: 35.1%.

Consider `Nc1ncnc2[nH]cnc12`, for which the result_ITMP was -2.75%. Next, `CN1CCC(OC(c2ccccc2)c2ccccc2)CC1`: 26.1%. Next, `CN(C)CCC(c1ccc(Cl)cc1)c1ccccn1` (centres unmarked) [R4A_0004036_001 / SPE_A04553218]: 16%. Next, `[Cl][Ru]([Cl])([Cl])[Cl].c1ccc2[nH]ncc2c1.c1ccc2[nH]ncc2c1`: -2.33%; `COc1ccc(NS(=O)(=O)c2ccc(I)cc2)cc1N1CCN(C)CC1`: 16.4%. For the compound `N[C@@H]1[C@H]2CN(c3nc4c(cc3F)c(=O)c(C(=O)O)cn4-c3ccc(F)cc3F)C[C@@H]12`, the result_ITMP was 0.39%.

In the case of `Cc1ccc(S(=O)(=O)[N-]Cl)cc1`, the result_ITMP was -2.26%. Next, `CC(C(=O)OC1CC2CCC(C1)N2C)c1ccc(Br)cc1` (centres unmarked): 20.6%; `c1cc2c(cc1[C@H]1OC[C@H]3[C@@H]1CO[C@@H]3c1ccc3c(c1)OCO3)OCO2`: -6.11%; `O=S(=O)(c1ccccc1)c1cnc2c(N3CCNCC3)cccc2c1`: 39.6%. Next, `CC1(COc2ccc3c(c2)ncn3-c2ccc3cccc(N4CCC(N)CC4)c3n2)COC1`: 64.2%; `C[C@H]1Oc2cc(cnc2N)-c2c(nn(C)c2C#N)CN(C)C(=O)c2ccc(F)cc21` [R4A_0001637_001 / SPE_A23124853]: -7.18%. Next, `CNCCC=C1c2ccccc2C=Cc2ccccc21`: 42.4%; `O=S(=O)(c1cccc2cnccc12)N1CCNCC1`: 0.47%; `CN1CCN(CC/C=C2/c3ccccc3Sc3ccc(S(=O)(=O)N(C)C)cc32)CC1`: 61.9%. As to `COc1ccc2[nH]cc(C3=CCNCC3)c2c1`, the result_ITMP is reported as -0.41%. Next, `CC[C@]1(O)C[C@@H]2C[N@@](CCc3c([nH]c4ccccc34)[C@@](C(=O)OC)(c3cc4c(cc3OC)N(C)[C@H]3[C@@](O)(C(=O)OC)[C@H](OC(C)=O)[C@]5(CC)C=CCN6CC[C@]43[C@@H]65)C2)C1`: 8.57%; `CC(C)Cc1ccc(C(C)C(=O)O)cc1` (centres unmarked) [R4A_0001344_001 / SPE_K14965640]: 1.58%. Next, `CCN(CC)CCOc1ccc(Nc2ncc3cc(-c4c(Cl)cccc4Cl)c(=O)n(C)c3n2)cc1`: 24.2%. `O=C(O)c1ccccc1NC(=O)N1CCC(c2ccccc2C(F)(F)F)CC1`: the result_ITMP is recorded as -0.92%.

For `CN(C)c1ccc2nc3ccc(N(C)C)cc3[s+]c2c1`, the result_ITMP is 5.81%. Next, `CCN(CC)CCCC(C)Nc1c2ccc(Cl)cc2nc2ccc(OC)cc12` (centres unmarked): 110%. Regarding `CC(C)(O)CC(=O)[O-]`, the result_ITMP is on record as -6.24%. Next, `C[C@@H](O[C@H]1OCCN(Cc2n[nH]c(=O)[nH]2)[C@H]1c1ccc(F)cc1)c1cc(C(F)(F)F)cc(C(F)(F)F)c1`: 2.55%.

(Values after paper PMC13083723 (Patterns, 2026).)
